A short description of assay [1]: qHTS assay for small molecule agonists of the p53 signaling pathway (AID 651631; calls by dose curve; also: nearly all actives have a fitted effect of over 15% in size; also: potency is read from the fitted curve at half-maximal effect). Put shortly: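 Fluorescence intensity from cleaved LiveBLAzer B/G substrate (2 h, room temperature) served as the signal. Beforehand, HCT-116 reporter cells bearing p53 response elements were treated 16 h at 37 °C with DMSO-dissolved compounds.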
Background: Quantitative high-throughput screening tests each substance at several concentrations.

The nature of assay [2]: qHTS assay for small molecules that induce genotoxicity in human embryonic kidney cells expressing luciferase-tagged ATAD5 (AID 651632). Also: nearly all actives have a fitted effect of over 15% in size. Also: potency is read from the fitted curve at half-maximal effect. Put shortly:
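Quantitative HTS in HEK293T expressing luciferase-tagged ATAD5, whose levels rise upon DNA damage. Exposure ran 16 hr at 37C and 5% CO2, with luminescence read 30 min after Amplite addition at room temperature.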

The nature of assay [3]: qHTS assay for small molecule agonists of the p53 signaling pathway - cell viability (AID 651633; calls by dose curve; also: nearly all actives have a fitted effect of over 30% in size; also: potency is read from the fitted curve at half-maximal effect). The essentials: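 p53RE-bla cells were treated with compound for 16 hours at 37 C. Cytotoxicity was then measured as CellTiter-Glo luminescence after 30 min at room temperature.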
Assay [4] is described as follows: qHTS assay for small molecules that induce genotoxicity in human embryonic kidney cells expressing luciferase-tagged ATAD5 - cell viability (AID 651634; calls by dose curve; also: nearly all actives have a fitted effect of over 25% in size; also: potency is read from the fitted curve at half-maximal effect). Put shortly: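 After 15.5 hr incubation with compound at 37C, 5% CO2, HEK293T ATAD5-luciferase cells received CellTiter-Fluor reagent; fluorescence intensity was quantified following 30 min at 37C.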
Assay [5] can be described thus: qHTS assay to test for compound auto fluorescence at 590 nm (red) in HepG2 cells (AID 720674). The essentials:
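Fluorescence at 590 nm emission following 540 nm excitation was recorded from HepG2 wells one hour after compound transfer, with DMSO-only wells as vehicle and Rose Bengal sodium equivalency as the scale.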

Assay [6] in a line: qHTS assay to test for compound auto fluorescence at 535 nm (green) in HepG2 cells (AID 720675).
The nature of assay [7]: qHTS assay to test for compound auto fluorescence at 460 nm (blue) in HEK293 cells (AID 720678). The essentials:
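HEK293 cells (2,000/well, medium with 10% dialyzed FBS) attached 4-5 hr, then exposed to compound overnight at 37C, 5% CO2. Blue fluorescence read at 405/460 nm, with triamterene as reference fluorophore.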

The nature of assay [8]: qHTS assay to test for compound auto fluorescence at 590 nm (red) in HEK293 cells (AID 720679). Put shortly: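 HEK293 cells (2,000/well, 10% dialyzed FBS) attached 4-5 hr, then dosed with compound or DMSO and incubated overnight at 37C, 5% CO2. Red fluorescence read at 540/590 nm, Rose Bengal sodium as reference fluorophore.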
Assay [9] can be described thus: qHTS assay for small molecule disruptors of the mitochondrial membrane potential - cell viability (AID 720634; calls by dose curve; also: nearly all actives have a fitted effect of over 20% in size; also: potency is read from the fitted curve at half-maximal effect). Put shortly: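 ATP-based luminescent viability readout (CellTiter-Glo, 30 min, room temperature) in HepG2 cells multiplexed with the m-MPI membrane potential dye; compound exposure lasted 1 hr at 37 C.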
Assay [10] is described as follows: qHTS assay for small molecule disruptors of the mitochondrial membrane potential (AID 720635). Also: potency is read from the fitted curve at half-maximal effect. The essentials:
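HepG2 cells exposed to compound 1 hr at 37C, then Mito-MPS dye 30 min. Ratio read of aggregate (540/590 nm) versus monomer (490/535 nm) fluorescence.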

Structures are written as SMILES. “And” between values parts separate entries of the source, which are not always exact repeats. Equal entries are not always repeated. A number with no mark means an inactive call. Records with an inconclusive call do not appear. The source made the active and inactive calls. Unless noted, calls follow the shape of the dose curve; as a rule, active = well fitted curve in the direction sought with a large enough effect in the repeat runs; inconclusive = weak or mixed curves; inactive = no such curve, though single readings can be large; an effect the other way counts as inactive or inconclusive.
% is scaled to controls: 0 for no effect and ±100 for the full control effect.

With `O=c1oc2ccccc2c(O)c1Cc1c(O)c2ccccc2oc1=O`, the Potency in assay [1] is 0.639 µM (active); in [3], 0.507 µM (active). Further, the Potency entry in assay [2] and in assay [4] was “inactive” in each case. In addition, the fluorescence, relative to Rose Bengal in assay [5] is -0.349% [at 18.6 µM]. Also, in assay [6], the fluorescence, % of fluorescein control was 0.0236% [at 18.6 µM]. In addition, the fluorescence, % of triamterene in [7] was 0.108% [at 18.6 µM]. In [8], the fluorescence, % of fluorescent control was -0.0848% [at 18.6 µM].

As to `COc1cc(C=O)cc2c1[C@H](COC(N)=O)[C@]1(OC(C)=O)ON2C[C@H]2[C@@H]1N2C(C)=O`, the Potency in [1] was 1.54 µM (active). For the same molecule, the Potency entry in assay [2], in assay [9], in assay [10] and in assay [7] was “inactive” throughout. Further, the result in assay [5], in assay [6] and in [8] was inactive.

`CC(Cc1ccc(C(C)(C)C)cc1)CN1C[C@@H](C)O[C@@H](C)C1` (stereo partly specified): the Potency entry in assay [2], in assay [3], in assay [4], in assay [9] and in [7] was “inactive” in each case. In addition, the Potency in assay [10] was 61.1 µM (active). The outcome in assay [5], in assay [6] and in [8] was inactive.

`CC(C)[C@H](C(=O)O[C@H](C#N)c1cccc(Oc2ccccc2)c1)c1ccc(Cl)cc1`: the Potency result in assay [1], in assay [2], in assay [3], in [4] and in assay [7] was “inactive” in each case. Moreover, the Potency in [10] is 30.6 µM (active). For the same molecule, the molecule was called inactive in assay [5], in assay [6] and in assay [8].

Take `Clc1ccc(-c2ccc(Cl)c(Cl)c2Cl)c(Cl)c1Cl`: the Potency in assay [1] is 58.2 µM (active); in [3], 65.3 µM (active). The Potency entry in assay [2], in [4] and in assay [7] was “inactive” in each case. The result in [5], in assay [6] and in assay [8] was inactive.

Turning to `CCC(C)c1cc([N+](=O)[O-])cc([N+](=O)[O-])c1OC(=O)C=C(C)C` (stereo unspecified), the results for the Potency in assay [1] and in assay [4] were 12.2 µM (active) and 30.6 µM (active), respectively. The Potency entry in assay [2] and in assay [7] was “inactive” throughout. Moreover, the molecule was called inactive in [5], in assay [6] and in [8].

For `O=[N+]([O-])c1ccc2ccc3cccc4ccc1c2c34`, the Potency in assay [2] was 48.5 µM (active); in assay [10] it was 1.22 µM (active). Besides, the Potency entry in assay [3], in assay [4], in assay [9] and in assay [7] was “inactive” in each case. In addition, the outcome in assay [5], in assay [6] and in [8] was inactive.

With `CCOc1cc(C(C)(C)C)ccc1C1COC(c2c(F)cccc2F)=N1` (stereo unspecified), the Potency entry in assay [2], in assay [4] and in assay [7] was “inactive” throughout. Also, the Potency in assay [3] was 41.6 µM (active); in [9] it was 29.5 µM (active); in [10] it was 16.6 µM (active). The molecule was classed as inactive in [5], in [6] and in assay [8].

Regarding `Nc1ccccc1C(=O)Oc1ccc2ccccc2c1`, the Potency result in [1], in assay [3], in [4] and in assay [7] was “inactive” in each case. In addition, the Potency in assay [2] is 5.45 µM (active); in [10] it was 61.1 µM (active). The outcome in assay [5], in assay [6] and in assay [8] was inactive.

As for `Clc1ccc(C(c2ccc(Cl)cc2)C(Cl)(Cl)Cl)cc1`, the Potency entry in assay [2], in assay [4], in assay [9] and in assay [7] was “inactive” throughout. In addition, the Potency in assay [3] is 26.6 µM (active) and 48.9 µM (active) and 27.3 µM (active); in assay [10] it was 21.1 µM (active) and 19.5 µM (active) and 15.4 µM (active). Further, the molecule was classed as inactive in [5], in [6] and in [8].

Consider `BrCBr`, for which the Potency entry in assay [1], in [3], in [9], in [10] and in assay [7] was “inactive” throughout. In addition, the result in [5], in [6] and in [8] was inactive.

On to `CCOC(=O)CC(=O)CCl`, for which the Potency in assay [1] was 68.6 µM (active). For the same molecule, the Potency entry in [9] and in assay [7] was “inactive” in each case. Further, the outcome in [5], in assay [6] and in assay [8] was inactive.

Take `BrC(Br)Br`: the Potency entry in assay [1], in [3], in assay [4], in [9] and in assay [7] was “inactive” throughout. Further, the molecule was called inactive in assay [5], in [6] and in assay [8].

`CCOC(=O)C1(c2ccccc2)CCN(CCC(C#N)(c2ccccc2)c2ccccc2)CC1`: the Potency in [1] was 3.76 µM (active) and 26.6 µM (active); in assay [3], 1.88 µM (active) and 9.44 µM (active); in assay [10], 13.3 µM (active) and 26.6 µM (active). Moreover, the Potency entry in [2], in [4] and in assay [7] was “inactive” throughout. In addition, the molecule was called inactive in assay [5], in [6] and in [8].

For the molecule `O=C(CCCN1CCC2(CC1)C(=O)NCN2c1ccccc1)c1ccc(F)cc1`, the Potency result in assay [2], in assay [3], in [4], in [9] and in assay [7] was “inactive” each time. Further, the Potency in [10] was 3.35 µM (active). Further, the molecule was classed as inactive in assay [5], in assay [6] and in assay [8].

Regarding `N#CSCSC#N`, the Potency is 5.57 µM (active) and 10.8 µM (active) in assay [1]; 19.8 µM (active) and 30.3 µM (active) in assay [2]; 62.5 µM (active) and 60.5 µM (active) in assay [3]; 62.5 µM (active) and 48.1 µM (active) in assay [10]. Besides, the outcome in [5], in assay [6] and in assay [8] was inactive. Further, the Potency result in [7] was “inactive”.

Regarding `c1ccc(OCC2CO2)cc1` (stereo unspecified), the Potency entry in assay [1], in [3], in assay [9] and in assay [7] was “inactive” throughout. Moreover, the outcome in [5], in assay [6] and in assay [8] was inactive.

Turning to `CCC(C)(C)C(=O)OC1=C(c2ccc(Cl)cc2Cl)C(=O)OC12CCCCC2`, the Potency in assay [1] was 7.7 µM (active); in assay [3], 61.1 µM (active); in assay [10] it was 9.69 µM (active). The Potency result in assay [4] and in assay [7] was “inactive” in each case. Besides, the molecule was classed as inactive in assay [5], in [6] and in assay [8].

Regarding `Oc1ccc(C2(c3ccc(O)cc3)c3ccccc3-c3ccccc32)cc1`, the results for the Potency in [1], in [3] and in [10] were 61.1 µM (active), 0.172 µM (active) and 61.1 µM (active), respectively. In addition, the Potency result in [2] and in assay [7] was “inactive” each time. Moreover, the call in assay [5], in assay [6] and in assay [8] was inactive.

As to `CC(C)CC(C)(c1ccc(O)cc1)c1ccc(O)cc1`, the Potency result in assay [2], in [4] and in assay [7] was “inactive” in each case. The Potency in [3] is 68.7 µM (active) and 61.1 µM (active); in [9], 34.4 µM (active) and 27.3 µM (active); in assay [10] it was 6.87 µM (active) and 6.86 µM (active). Besides, the result in [5], in assay [6] and in assay [8] was inactive.

In the case of `O=C(NC(=O)c1c(F)cccc1F)Nc1cc(Cl)c(OC(F)(F)C(F)F)c(Cl)c1`, the Potency entry in assay [2], in [3], in [4], in assay [9] and in [7] was “inactive” in each case. For the same molecule, in assay [10], the Potency is 19.3 µM (active). Moreover, the outcome in assay [5], in assay [6] and in assay [8] was inactive.

In the case of `Clc1ccc(C(c2ccccc2Cl)C(Cl)(Cl)Cl)cc1` (stereo unspecified), the Potency was 69 µM (active) in assay [1]; 54.8 µM (active) and 40.2 µM (active) in assay [3]. The Potency result in assay [2], in assay [4] and in assay [7] was “inactive” in each case. Besides, the result in [5], in assay [6] and in assay [8] was inactive.

Take `O=CC(Br)(Br)Br`: the Potency was 13.6 µM (active) in [1], 9.66 µM (active) in assay [2], 30.5 µM (active) in assay [4] and 30.5 µM (active) in assay [10]. The Potency entry in [3] and in [7] was “inactive” in each case. The call in assay [5], in [6] and in assay [8] was inactive.
